Source: PubChem
Rows were chosen to be rich in hits. Some 2.9% of all compounds tested hit in one or more screens of this group.
PLC-beta3 inh = human PLC-beta3 inhibitors, primary screen, biochemical, fluorescence; 1-phosphatidylinositol 4,5-bisphosphate phosphodiesterase beta-3 (Homo sapiens), Q01970; Purified PLC-beta3, fluorogenic substrate; inhibition, % at 12.2 µM; 0.18% of 370,000 active; in the data active = inhibition above about 11%
proKLK7 act = proKLK7 zymogen activators, primary screen, biochemical, fluorescence intensity; purified proKLK7, EDANS-DABCYL substrate fluorescence; 100% is mature enzyme control, 0% vehicle; AID 652039, 2013; 0.9% of 370,000 active; Kallikrein-7 (Homo sapiens), P49862; activation, % at 7 µM;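 active = activation above the mean of all tested compounds plus 3 SD, computed per campaign excluding outliers beyond control limits, cut at about 13% in these data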
ADAM10 inh = human ADAM10 inhibitors, primary screen, biochemical, QFRET, HTS | Disintegrin and metalloproteinase domain-containing protein 10 (Homo sapiens), O14672 | recombinant ADAM10, EDANS/DABCYL FRET peptide cleavage, 3 h | inhibition, % at 7 µM | 0.62% of 370,000 active;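 active = inhibition above a per-campaign cutoff equal to the mean of compounds falling between control-based bounds plus 3 SD, cut at about 20% in these data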
ADAM17 inh = ADAM17 inhibitors, primary screen, biochemical, QFRET. Disintegrin and metalloproteinase domain-containing protein 17 (Homo sapiens), P78536. recombinant ADAM17, EDANS/DABCYL FRET peptide cleavage. inhibition, % at 6.95 µM. 0.83% of 370,000 active. AID 720648, 2013;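 active = inhibition above the mean of compounds lying between control limits plus 3 SD, set per campaign, cut at about 8.5% in these data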
Target sequence (P78536 215-824 limits assumed): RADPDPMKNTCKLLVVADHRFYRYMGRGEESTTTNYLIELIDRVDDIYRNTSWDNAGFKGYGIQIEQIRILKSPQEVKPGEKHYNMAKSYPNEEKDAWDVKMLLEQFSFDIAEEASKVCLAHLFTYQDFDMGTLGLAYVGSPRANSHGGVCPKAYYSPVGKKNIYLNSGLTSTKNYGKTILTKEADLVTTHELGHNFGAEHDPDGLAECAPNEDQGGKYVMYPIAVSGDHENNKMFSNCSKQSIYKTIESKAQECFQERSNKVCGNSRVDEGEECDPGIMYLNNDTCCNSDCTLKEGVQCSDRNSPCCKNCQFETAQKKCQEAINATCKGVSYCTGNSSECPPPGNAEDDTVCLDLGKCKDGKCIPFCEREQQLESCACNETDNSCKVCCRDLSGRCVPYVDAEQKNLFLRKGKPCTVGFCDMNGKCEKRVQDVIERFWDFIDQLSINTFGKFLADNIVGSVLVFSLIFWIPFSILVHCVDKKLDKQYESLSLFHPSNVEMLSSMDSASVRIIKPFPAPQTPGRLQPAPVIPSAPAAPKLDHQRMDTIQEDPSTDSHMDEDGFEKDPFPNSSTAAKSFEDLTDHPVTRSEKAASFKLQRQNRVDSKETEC
PLC-gamma1 inh = PLC-gamma1 enzyme inhibitors, primary screen, biochemical, fluorescence, purified enzyme | 0.84% of 370,000 active | inhibition, % at 12.2 µM | 1-phosphatidylinositol 4,5-bisphosphate phosphodiesterase gamma-1 (Homo sapiens), P19174 | fluorogenic substrate | AID 720700, 2013
PLCg1 ctr = PLC-gamma1 enzyme inhibitors, counter-screen for PLC-beta3 inhibitor project, biochemical, fluorescence; 3.1% of 3,300 active; inhibition, % at 12.3 µM; purified PLC-gamma1, fluorogenic substrate; AID 743258, 2014; shares compounds with PLC-gamma1 inh
PLCb3 confirm = PLC-beta3 inhibitor confirmation, biochemical, fluorescence, purified enzyme | shares compounds with PLC-gamma1 inh | AID 743261, 2014 | fluorogenic substrate fluorescence | 1% of 3,300 active | inhibition, % at 12.3 µM; in the data active = inhibition above about 11%
Of the large screens only hits and unclear results are named; the others gave an inactive call (follow-up assays come after a bar, where shown). Rule as the data show it, unless noted: active = inhibition above about 9.5%; inactive = the rest.

Cc1ccc(-n2nnnc2SCC(=O)c2c(N)n(CC(C)C)c(=O)n(C)c2=O)cc1	PLC-gamma1 inh 10.8 | PLCg1 ctr inactive | PLCb3 confirm inactive
Cc1sc2nc(C3CC3)nc(NCCNS(=O)(=O)c3ccccc3)c2c1C	PLC-gamma1 inh 9.6 | PLCg1 ctr inactive | PLCb3 confirm inactive
O=C(CN1C(=O)c2ccccc2S1(=O)=O)N1CCN(c2ccc(F)cc2)CC1	PLC-gamma1 inh 11.3 | PLCg1 ctr inactive | PLCb3 confirm inactive
CN(c1cccnc1)c1ccc(NC(=O)Cc2c[nH]c3ccccc23)cc1-c1cccnc1F	none
COc1ccc2c(c1)CCCC21NC(=O)N(CC(=O)N2CC(C)OC(C)C2)C1=O (stereo not drawn)	PLC-gamma1 inh 12.5 | PLCg1 ctr inactive | PLCb3 confirm inactive
Cc1cc2ncn(S(=O)(=O)N3CCOCC3)c2cc1C	PLC-beta3 inh 14 | PLCg1 ctr inactive | PLCb3 confirm inactive
O=C(CNS(=O)(=O)c1ccc(F)cc1)N1CCN(c2ccccn2)CC1	none
O=C(c1ccc2snnc2c1)N1CCN(c2ccccn2)CC1	PLC-gamma1 inh 15 | PLCg1 ctr inactive | PLCb3 confirm inactive
COC(=O)c1cc2c(c3c4cc(C)ccc4n(S(=O)(=O)c4ccc(OC)cc4)c13)C(=O)N(C)C2	none
Cc1ccccc1-n1ccnc1SCC(=O)O	PLC-beta3 inh 12.3 | PLCg1 ctr inactive | PLCb3 confirm inactive
CC(C)(C)[C@@H]1/C(=C/C2CC2)N2C(=O)C[C@@H](c3ccccc3)N=C2N1Cc1ccc2c(c1)OCO2	none (no result: proKLK7 act)
COc1ccc(CN(C)Cc2ccccc2)c(OC)c1OC	PLC-gamma1 inh 11 | PLCg1 ctr inactive | PLCb3 confirm inactive
C=CCN1C(C(=O)OC)CN(Cc2cn(Cc3ccc(C)cc3)nn2)CCS1(=O)=O (stereo not drawn)	none
O=C(CCCN1C(=O)/C(=C/c2ccco2)SC1=S)Nc1cccc(C(=O)O)c1	PLC-gamma1 inh 10.6 | PLCg1 ctr inactive | PLCb3 confirm inactive
CN1CC=C(c2ccc(C(F)(F)F)cc2)N(c2ccccc2)C1=O	none
CCOC(=O)N1CCN(C(=O)C[C@H]2C(=O)N(Cc3ccc(OC)cc3)C3=CCCC[C@@]32C(=O)OCC)CC1	PLC-gamma1 inh 11.2 | PLCg1 ctr inactive | PLCb3 confirm inactive
O=C(CCc1ccccc1-c1ccccc1CCNC(=O)c1ccc(F)c(F)c1)NCc1ccccc1	none
O=C(c1ccc(Cl)cc1)c1cnc(-c2ccccc2)s1	none
O=C(Nc1ccccc1Cl)c1ccc(-n2cccn2)c([N+](=O)[O-])c1	PLC-gamma1 inh 11 | PLCg1 ctr inactive | PLCb3 confirm inactive
COc1ccccc1C(=O)CSc1n[nH]c(N)n1	PLC-beta3 inh 10.8 | PLCg1 ctr inactive | PLCb3 confirm inactive
CC(C)(C)NC(=O)CSc1nc(N)c(NC(=O)c2ccccc2F)c(=O)[nH]1	PLC-beta3 inh 12 | PLCg1 ctr inactive | PLCb3 confirm inactive
O=C(CCc1ccc(S(=O)(=O)NC2CCCCC2)cc1)Nc1ccccc1	none
O=S1(=O)CCN(CCc2ccccc2)CC1	PLC-beta3 inh 12 | PLCg1 ctr inactive | PLCb3 confirm inactive
O=C(C1CCCN(S(=O)(=O)c2cccc3ccccc23)C1)N1CCN(Cc2ccccc2)CC1 (stereo not drawn)	none
COCCn1c(SCC(=O)OC(C)C)nnc1-c1ccccc1	PLC-gamma1 inh 12 | PLCg1 ctr inactive | PLCb3 confirm inactive
CC(C)COC(=O)Nc1ccc(C(=O)O)cc1	PLC-beta3 inh 13.1 | PLCg1 ctr inactive | PLCb3 confirm inactive
OC(Cc1cccc(C=NN2CCOCC2)n1)(C(F)(F)F)C(F)(F)F	none
CN1CCN(CC(=O)Nc2c(C(=O)C3CC3)oc3ccccc23)CC1	PLC-gamma1 inh 11 | PLCg1 ctr inactive | PLCb3 confirm inactive
O=C1CC(=O)Nc2ccccc2N1	none
CCOC(=O)[C@]12CCCC=C1N(Cc1ccc(OC)cc1)C(=O)[C@@H]2CC(=O)N1CCCCC1	none
N#Cc1cc2c(=O)n3ccccc3nc2n(Cc2ccco2)c1=NC(=O)c1ccco1	none
COC(=O)C1CN(Cc2cn(Cc3ccc(C)cc3)nn2)CCS(=O)(=O)N1Cc1ccc(F)cc1 (stereo not drawn)	none
Cc1ccc(/C=C2/C(=O)c3ccc(C(=O)O)cc3C2=O)o1	PLC-gamma1 inh 18.9 | PLCg1 ctr inactive | PLCb3 confirm inactive
Cc1ccc(-c2nnn(CC(=O)Nc3ccccc3N3CCOCC3)n2)cc1	PLC-gamma1 inh 10.5 | PLCg1 ctr inactive | PLCb3 confirm inactive
CC(C)(C)c1cc(C(=O)NNC(=O)Nc2ccccc2)n(Cc2ccccc2)n1	PLC-gamma1 inh 12 | PLCg1 ctr 17 | PLCb3 confirm 18
CC(C)CNS(=O)(=O)c1ccc(CCC(=O)N2CCN(Cc3ccc4c(c3)OCO4)CC2)cc1	none
O=C1C=C(c2cccc(Cl)c2)C[C@@H](c2ccc(Cl)cc2)C1	none
O=C(Cc1ccccc1F)N1CCC(n2nnc3ncccc32)CC1	none
CCC1CCCCN1C(=O)N[C@@H](CCSC)C(=O)OC (stereo partly drawn)	none
CCOc1cc(C)c(Cl)cc1S(=O)(=O)NC1CC(C)(C)NC(C)(C)C1	PLC-gamma1 inh 10 | PLCg1 ctr inactive | PLCb3 confirm inactive
C/C(=N/NC(=O)c1ccccc1)c1ccc(NC(=O)C(F)(F)F)cc1	PLC-beta3 inh 11 | PLCg1 ctr inactive | PLCb3 confirm inactive
Cc1c(C(=O)O)sc2ncn(C)c(=O)c12	PLC-gamma1 inh 14 | PLCg1 ctr inactive | PLCb3 confirm inactive
CC12c3ccccc3C(c3ccccc31)C1C(=O)N(c3ccncc3)C(=O)C12 (stereo not drawn)	none
CC1(c2ccc([N+](=O)[O-])cc2)Nc2ccccc2S1 (stereo not drawn)	none
CCO[C@@H]1OC(C(=O)N2CCN(Cc3ccccc3)CC2)=C[C@H](c2ccc(C(F)(F)F)cc2)[C@H]1CCCO	none
O=C(COc1ccccc1)NS(=O)(=O)c1ccccc1	PLC-gamma1 inh 10.0 | PLCg1 ctr inactive | PLCb3 confirm inactive
COc1ccc(C2Nc3ccccc3C(=O)N2Cc2ccco2)cc1COc1ccccc1F (stereo not drawn)	none
O=c1oc2ccccc2cc1-c1ccc(O)cc1O	none
Cc1ccc(N2C(=O)CC3(CCCC3)CC2=O)cc1	PLC-beta3 inh 11 | PLCg1 ctr inactive | PLCb3 confirm inactive
CCC[C@H]1[C@@H](OC(=O)NC2CCC2)CC[C@@]23CCCN2C(=O)CCC[C@@H]13	none (no result: proKLK7 act)
CC12CCC(C(=O)N3CCCCC3)(CC1=O)C2(C)C (stereo not drawn)	none
CCC(CC)C(=O)Nc1cccc(C(=O)Nc2ccc(S(N)(=O)=O)cc2)c1	none
O=C(Nc1ccc(Cl)cc1)c1ccc(CN2CCc3ccccc3C2)cc1	PLC-gamma1 inh 12.8 | PLCg1 ctr inactive | PLCb3 confirm inactive
